The list is not random: actives were taken first. Their share in the collection is about 3.8%.
tim10-1 inh: growth inhibitors of tim10-1 mutant yeast, primary screen, luminescence, uHTS; 330,000 tested, 2.2% active; S. cerevisiae tim10-1 ts strain growth, BacTiter-Glo, 24 h; AID 463190, 2010; inhibition, % at 20 µM;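 active = inhibition of at least 40%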;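 note: mutant grown at 25 °C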
tim23-1 inh: growth inhibitors of tim23-1 mutant yeast, primary screen, luminescence, uHTS; 330,000 tested, 1.3% active; inhibition, % at 20 µM; S. cerevisiae tim23-1 growth, BacTiter-Glo luminescence, 24 h;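 active = growth inhibition of the mutant yeast at or above 50%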;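 note: temperature-sensitive mutant grown at 25 °C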
TIM10 inh: growth inhibitors of isogenic TIM10 control yeast, primary screen, counter-screen for tim10-1 yeast inhibitor project, luminescence, uHTS. 330,000 tested, 1.4% active. inhibition, % at 10 µM. S. cerevisiae TIM10 strain growth, BacTiter-Glo luminescence, 24 h;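 active = inhibition of 40% or more at the single tested concentration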;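 note: wild-type TIM10 isogenic control strain grown at permissive 25 °C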
PfHsp90 set2: growth inhibition of PfHsp90-expressing yeast, primary screen, antimalarial PfHsp90 inhibitor project, S. cerevisiae, BacTiter-Glo luminescence, single point, set 2; BacTiter-Glo ATP, 48 h; yeast lacking PDR1 and PDR3 efflux regulators; inhibition, % at 9.4 µM; 310,000 tested, 0.32% active; AID 504621, 2011;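 active = every replicate shows inhibition above about 80%, whatever the replicate mean, limit read from the data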
Beta2AR agonist: beta2AR agonists driving receptor internalization, primary screen, cell-based, FAP fluorogen, flow cytometry; Beta-2 adrenergic receptor (Homo sapiens), P07550; Am2.2-beta2AR cells; response, % (test concentration not listed); 340,000 tested, 0.43% active; AID 504454, 2011;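 active = response above a set limit, near 3 SD of response in nonfluorescent compounds, cut at about 42% in these data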
Target sequence (P07550 whole entry, looked up): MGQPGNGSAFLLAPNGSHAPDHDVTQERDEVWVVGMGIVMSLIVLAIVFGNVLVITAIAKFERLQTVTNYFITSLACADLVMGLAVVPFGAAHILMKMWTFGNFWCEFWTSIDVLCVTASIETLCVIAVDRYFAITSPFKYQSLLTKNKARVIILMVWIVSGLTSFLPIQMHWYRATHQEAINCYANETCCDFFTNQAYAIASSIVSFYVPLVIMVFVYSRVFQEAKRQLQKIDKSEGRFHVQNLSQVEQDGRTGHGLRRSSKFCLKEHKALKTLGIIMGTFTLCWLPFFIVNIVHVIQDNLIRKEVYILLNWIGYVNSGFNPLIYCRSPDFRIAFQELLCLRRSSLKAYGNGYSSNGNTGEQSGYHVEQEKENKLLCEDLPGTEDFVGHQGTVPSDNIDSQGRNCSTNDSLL
tim10-1 conf: growth inhibitors of tim10-1 mutant yeast, confirmation, single concentration, luminescence, S. cerevisiae; shares compounds with tim10-1 inh; S. cerevisiae tim10-1 ts strain growth, BacTiter-Glo, 24 h; inhibition, % at 20 µM; 7,400 tested, 56% active;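 active = inhibition of yeast growth at or above a set limit in either of two repeat tests at 20 µM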;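 note: tim10-1 mutant grown at permissive 25 °C to find synthetic lethal compounds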
Of the large screens only hits and unclear results are named; the others gave an inactive call (follow-up assays come after a bar, where shown).

CC(=O)Nc1cc([N+](=O)[O-])ccc1OCc1ccccc1	none (no result: tim10-1 inh, tim23-1 inh, TIM10 inh)
Cc1ccc(S(=O)(=O)c2ccc(C)cc2)cc1	none
CCCCn1c(-c2csc3c2CCC(C)C3)n[nH]c1=S (stereo not given)	tim10-1 inh 51.3 | tim10-1 conf inactive
CCOc1ccccc1N1CCN(C(=O)Nc2cccc(Cl)c2)CC1	tim10-1 inh 44 (no result: PfHsp90 set2) | tim10-1 conf inactive
Cc1ccc(C)c(NC(=O)CN(C)C(C)C(=O)N2CC(C)CC(C)C2)c1 (stereo not given)	none (no result: PfHsp90 set2)
Cc1cc(NCCCn2ccnc2)n2ncc(-c3ccc(Cl)cc3)c2n1	tim10-1 inh 41 | tim10-1 conf inactive
O=C1/C(=C/c2ccncc2)SC(=S)N1Cc1ccccc1	none
O=c1[nH][nH]c(-c2ccccc2)c1C=Nc1ccc(C(F)(F)F)cc1	none (no result: PfHsp90 set2)
O=c1[nH]c2cc3ccccc3cc2nc1C(F)(F)F	tim10-1 inh 42 | tim10-1 conf inactive
CSc1ccc(/C=N/NC(=O)CNc2ccc3ccccc3c2)cc1	tim10-1 inh 46 | tim10-1 conf 43
CCCN1CCN(S(=O)(=O)c2c(C)[nH]c(C)c2C(=O)N2CCCCC2)CC1	none
COc1ccccc1-c1cccc([C@@H]2C[C@H]3[C@@H](CN2)CON3C)c1	none (no result: tim10-1 inh, tim23-1 inh, TIM10 inh)
CSc1nc2nccc(-c3ccc(Cl)cc3)n2n1	none
CN(C)CCCN1c2ccccc2Sc2ccc(Cl)cc21	none
CCOC(=O)N1CCN(Cc2ccc(OCC(O)CN3CCCCC3)cc2)CC1 (stereo not given)	none
O=C(COC(=O)CCc1c[nH]c2ccccc12)Nc1ccccc1	none (no result: PfHsp90 set2)
O=C(CSc1n[nH]c(-c2ccccc2O)n1)N1CCCc2ccccc21	tim10-1 inh 44.5 | tim10-1 conf inactive
CC(=O)Nc1cc(C(=O)N2CCc3ccccc3C2)ccc1Sc1ccc(F)cc1	none
COc1ccccc1OCCNc1ccc(S(=O)(=O)N2CCCC2)cn1	none (no result: PfHsp90 set2)
Cc1ccc(-c2nc(NCc3ccco3)c3ccccc3n2)cc1	none (no result: PfHsp90 set2)
COCCNC(=O)C(c1ccc(C)cc1)N(C(=O)CCC(=O)Nc1ccccn1)c1ccccc1C (stereo not given)	none
Cc1cc(C)n(C(=O)/C(C#N)=N/Nc2cc(Cl)cc(Cl)c2)n1	tim10-1 inh 47.1 | tim10-1 conf 56.1
Cc1ccccc1C(=O)Nc1ccc(Br)cn1	none
Nc1c2c(nn1-c1ccc(F)cc1)CSC2	none
Fc1ccc(-n2nnnc2-c2cnc(-c3cccs3)nc2C(F)(F)F)cc1	tim10-1 inh 40.5 (no result: PfHsp90 set2) | tim10-1 conf inactive
O=C(c1cc(COc2cccc3cnccc23)on1)N1CCC(c2ccccc2Cl)C1 (stereo not given)	tim10-1 inh 51 | tim10-1 conf inactive
Nc1cc(-c2ccccc2)nn1S(=O)(=O)c1ccc(Br)cc1	none
Cc1ccc(-c2cc(-c3ccccc3)nc(N/N=C/c3cccnc3)n2)cc1	tim10-1 inh 44.4 | tim10-1 conf inactive
c1ccc(-c2cc(-c3nnc4n3N=C(c3ccc5ccccc5c3)CS4)[nH]n2)cc1	tim10-1 inh 48 | tim10-1 conf inactive
Cc1cc(C)nc(SCc2cc(=O)c(OC(=O)c3ccc(Br)o3)co2)n1	none
O=C(COC(=O)CCS(=O)(=O)c1ccccc1)Nc1cc(S(=O)(=O)N2CCCCC2)ccc1Cl	tim10-1 inh 40.4 (no result: PfHsp90 set2) | tim10-1 conf 42.2
Cc1cccc(CSCCNC(=O)CSCc2ccc([N+](=O)[O-])cc2)c1	tim10-1 inh 46 | tim10-1 conf inactive
O=C(CSc1nnc(-c2ccc(O)cc2)o1)N1CCOCC1	none

Compound activity: PubChem BioAssay, several laboratories
